In the library only some 31% were active in any assay of this set; here they are far more common.
PLAP activator – activators of human placental alkaline phosphatase; activation fold at 20 µM; purified PLAP enzyme, luminescent substrate read-out; active compounds read high; hit rate 1.2% among 96,000; AID 696; P05187; in the data active = activation fold above about 2
CYP2C19 inh – inhibitors of human CYP2C19 | CYP2C19 Supersomes, luciferin-H EGE luminescence, 30 min | inhibition, % at 5 µM | hit rate 21% among 96,000 | AID 778;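 active = CYP2C19 inhibition above a set limit at 5 µM in the primary screen, cut at about 50% in these data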;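 note: plate controls were negative control wells for no effect and 2.5 mM tranylcypromine positive control for full effect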
CYP2C19 act – activators of human cytochrome P450 2C19 | P33261 | recombinant CYP2C19, luciferin-H EGE luminescence; active compounds read high; 0 = fully inhibited enzyme, 1 = untreated enzyme | activation factor at 5 µM | 96,000 tested, under 10 active | AID 1025;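 active = activation factor of at least 2 at 5 µM in the primary screen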;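 note: 0 = wells with 2.5 mM tranylcypromine and 1 = vehicle-only wells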
CYP2C9 inh – blocks human cytochrome P450 2C9 | CYP2C9 Supersomes, luciferin-H conversion, luminescence | inhibition, % at 5 µM | hit rate 20% among 96,000 | AID 777;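 active = blocking of liver enzyme CYP2C9 beyond about 50% at 5 µM, limit read from the data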
Target sequence (P11712 whole entry, looked up): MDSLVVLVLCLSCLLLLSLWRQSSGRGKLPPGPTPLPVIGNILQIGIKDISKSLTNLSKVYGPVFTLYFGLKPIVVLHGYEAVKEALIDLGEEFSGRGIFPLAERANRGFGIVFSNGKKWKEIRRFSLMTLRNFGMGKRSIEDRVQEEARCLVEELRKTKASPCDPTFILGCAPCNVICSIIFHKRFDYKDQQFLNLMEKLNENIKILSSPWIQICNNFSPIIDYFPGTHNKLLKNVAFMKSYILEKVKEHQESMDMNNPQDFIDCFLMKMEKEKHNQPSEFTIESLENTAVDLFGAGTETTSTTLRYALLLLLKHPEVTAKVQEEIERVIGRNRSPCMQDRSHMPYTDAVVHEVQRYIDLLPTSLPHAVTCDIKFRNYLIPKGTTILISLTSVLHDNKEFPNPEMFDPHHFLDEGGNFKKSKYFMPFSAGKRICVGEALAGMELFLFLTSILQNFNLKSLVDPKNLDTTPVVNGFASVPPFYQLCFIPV
CYP2C9 activ – increases human cytochrome P450 2C9 activity | activation factor at 5 µM | recombinant CYP2C9, luciferin-H conversion, luminescence; active compounds read high; factor 1 = untreated enzyme, 0 = blocked | hit rate 1.4% among 96,000;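 active = activation factor of 2 or more for CYP2C9 at a 5 µM dose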;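 note: 0 = sulfaphenazole-blocked wells and 1 = vehicle-only wells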
An asterisk follows results filed as active.

SMILES | PLAP activator | CYP2C19 inh | CYP2C19 act | CYP2C9 inh | CYP2C9 activ
CC(CNCc1ccc2c(c1)OCO2)NCc1ccc2c(c1)OCO2 (stereo not drawn) | 1.2 | 67* | 0.3 | 6 | 0.9
COc1ccc(CCN2C(=S)NC3CC2(C)Oc2ccc([N+](=O)[O-])cc23)cc1OC (stereo not drawn) | 1 | 0 | 1 | 72* | 0.3
O=C(c1ccc(F)cc1)N1CCC(O)(c2cccnc2)CC1 | 1 | 69* | 0.3 | 22 | 0.8
O=C(O)c1ccc(CSc2nnnn2C2CCCCC2)cc1 | 1.3 | -3 | 1 | -4 | 1
Cc1cccc2c1OCC/C2=N\NC(=O)COc1ccccc1 | 0.9 | 23 | 0.8 | 35 | 0.6
CCOC(=O)CSc1nc(N2CCOCC2)c2c(c1C#N)CC(C)(C)N(C)C2 | 1.2 | 22 | 0.8 | 73* | 0.3
COCCCNC(=O)CCCn1c(=O)c2ccccc2n(CC(=O)Nc2c(C)cccc2C)c1=O | 0.9 | -1 | 1 | 42 | 0.6
Cc1cccc(NS(=O)(=O)c2ccc(Oc3ccccc3)cc2)n1 | 1.4 | 83* | 0.2 | 31 | 0.7
C=CCN(CC=C)C(=O)c1ccccc1NC(=O)c1ccccc1C | 1 | 51* | 0.5 | 8 | 0.9
O=C(c1ccc(Cl)nc1)N1CCc2ccccc2C1 | 1 | 98* | 0 | 47 | 0.5
COc1ccc(C(=O)Nc2cccc3c2C(=O)NC3=O)cc1S(=O)(=O)N1CCOCC1 | 0.9 | 10 | 0.9 | 9 | 0.9
COc1ccc(OC)c2[nH]c(=O)c(CCNC(=O)c3ccc(S(=O)(=O)N(C)C)cc3)cc12 | 1.3 | 3 | 1 | 33 | 0.7
CC1CCN(CC(O)COC2CCC(C(C)(C)C)CC2)CC1 (stereo not drawn) | 1.6 | 5 | 0.9 | -8 | 1.1
Cc1ccc(Oc2ccc(NC(=O)c3ccco3)cc2)cc1 | 0.8 | 56* | 0.4 | 59* | 0.4
C=Cn1nc(C)c2ccccc2c1=O | 0.9 | -7 | 1.1 | -15 | 1.2
Cc1ccc(CSc2nnc(-c3cccnc3)o2)cc1 | 1.1 | 70* | 0.3 | 58* | 0.4
c1cnc(SCCOc2cccc3ccccc23)nc1 | 0.7 | 57* | 0.4 | -47 | 1.5
Clc1ccc(-n2nnnc2CN2CCOCC2)cc1 | 1.2 | 16 | 0.8 | 22 | 0.8
CCc1ccc(S(=O)(=O)Nc2c(C)nn(C)c2C)cc1 | 0.8 | 84* | 0.2 | 20 | 0.8
COC(=O)c1ccc(-n2nnnc2SCC(=O)N2CCCCC2)cc1 | 0.9 | 26 | 0.7 | 55* | 0.4
CCOC(=O)c1c(NC(=O)CSc2nc3ccccc3o2)sc(C)c1C | 1.1 | 31 | 0.7 | 46 | 0.5
Cc1cc(N)c(NC2=CC(=O)CC(C)(C)C2)cc1C | 1.1 | 8 | 0.9 | -9 | 1.1
COc1ccc2cc(C3(C)NC(=O)N(CC(=O)NCc4ccco4)C3=O)ccc2c1 (stereo not drawn) | 0.9 | 9 | 0.9 | 24 | 0.8
Cc1ccc(Oc2ccccc2/C=C2\SC(=O)N(C)C2=O)cc1 | 0.9 | 51* | 0.5 | 32 | 0.7
CCN1CCN(CCNC(=O)CCCCCn2c(=O)[nH]c3cc(C(=O)OC)ccc3c2=O)CC1 | 1.2 | 17 | 0.8 | 53* | 0.5
SMILES | PLAP activator | CYP2C19 inh | CYP2C19 act | CYP2C9 inh | CYP2C9 activ
COC(=O)Cn1c(=NC(=O)CSC(C)=O)sc2ccccc21 | 1 | -5 | 1.1 | 50 | 0.5
CC1CCCCN1S(=O)(=O)c1ccc(NC(=O)CSc2nnnn2C)cc1 (stereo not drawn) | 1 | 4 | 1 | 28 | 0.7
O=C(Nc1cccc(S(=O)(=O)C(F)F)c1)c1ccc(Cl)c(S(=O)(=O)N2CCOCC2)c1 | 0.9 | -12 | 1.1 | -2 | 1
Cc1cccc(NCc2ccccc2O)c1C | 0.9 | 96* | 0 | 61* | 0.4
O=C1CS/C(=N\c2ccccn2)N1C1CCCCC1 | 1 | 4 | 1 | 9 | 0.9
COc1ccc(C)cc1S(=O)(=O)N(C)CC(=O)Nc1ccc2c(c1)OCCO2 | 0.8 | 39 | 0.6 | 83* | 0.2
Cc1occc1C(=O)NC(C)c1ccc2c(c1)OCO2 (stereo not drawn) | 0.9 | 62* | 0.4 | -3 | 1
O=c1c2c(nc(NCCO)n1CC1CCCCC1)-c1ccccc1CC21CCCC1 | 1.6 | 93* | 0.1 | 100* | 0
CCOC(=O)CSC1=C(C#N)C(c2ccccc2OC)CC(=O)N1 (stereo not drawn) | 0.9 | 64* | 0.4 | 15 | 0.8
COc1ccccc1N1C(=O)c2ccccc2NC1c1ccncc1 (stereo not drawn) | 1 | 39 | 0.6 | 56* | 0.4
